# Data reported in ChEMBL document CHEMBL4513216, “Probing the Open Global Health Chemical Diversity Library for Multistage-Active Starting Points for Next-Generation Antimalarials” (ACS Infect Dis, 2020).
# Among all 69,000 compounds or so, about 8,600 (12%) showed an effect of 50% or more. Many of the other results were omitted from the sample, so strong results are more common in it than they were.
# Test system: Plasmodium berghei
# Experiment: Screen against P. berghei liver stage (PbLuc), transformed with Luciferase, at 10uM
# Type: functional, HepG2
# Settings: tested at 10 uM
row,SMILES,INHIBITION [%]
1,Cc1noc(C2CCN(C(=O)CCCNc3ncccn3)CC2)n1,18.4
2,COc1ccc2c(c1)nc1n2[C@@H](CNCc2nccs2)COC1,8.52
3,C=C(C)CN1CCC(NC(=O)NCCc2ccccc2OC)CC1,94.1
4,CCc1nc(C2CCCN2CC(=O)NCCOc2ccccc2)no1 (configuration not stated),-2.95
5,CN1CC(C(=O)NCCc2ccc3c(c2)OCO3)CC1=O (configuration not stated),20
6,CCc1ncncc1C(=O)NC1CCc2nc(C)cn2C1 (configuration not stated),-53.5
7,O=C1CC2(CCN(c3nncs3)C2)CN1c1cncnc1 (configuration not stated),15.4
8,COc1ccccc1OC1CN(C(=O)CN(C)Cc2ccncc2)C1,-2.04
9,c1cncc(-c2nnn3c2COCC(CNCC2CCOCC2)C3)c1 (configuration not stated),41.6
10,O=C(Nc1cccnc1)c1nn(C2CCS(=O)(=O)C2)c2c1CCCC2 (configuration not stated),36.6
11,CC1CN(CC(=O)NC(C2CC2)C2CC2)CCN1Cc1nccn1C (configuration not stated),-43.05
12,CCn1cc(NS(=O)(=O)c2ccc(F)cc2)c(C(=O)NCC(C)C)n1,22
13,Cc1ccc(C(=O)NCCNCC2CNc3ccnn3C2)cc1F (configuration not stated),59.3
14,Cn1nc(CNC(=O)C2CCC2)cc1C1CC1,-34.5
15,COCC(=O)Nc1ccc(-c2noc([C@@H]3CCCN3C(C)C)n2)cn1,35.8
16,c1cncc(-c2noc(CNC3CCc4ncnn4C3)n2)c1 (configuration not stated),29.4
17,COCc1ccc(C(=O)N2CC[C@H](O)[C@@H](n3ccnc3)CC2)cc1,-6.3
18,Cc1csc(C(=O)N2CCCC(c3[nH]ncc3S(C)(=O)=O)C2)c1 (configuration not stated),27.8
19,Cc1cnn(CC2CCCN2CC(=O)Nc2nccs2)c1 (configuration not stated),-12.1
20,O=C(NCCN1CCCC1)c1nc2c(o1)CN(C(=O)c1cccnc1)C2,-42.8
21,Cc1nc2cc(OCc3nc(C(=O)NC(C)(CO)CO)co3)ccc2s1,74.5
22,O=C(O)c1cccnc1CN1CCCCC1CCc1cccs1 (configuration not stated),5.78
23,Cc1nc2ccccc2n1CCNCc1cccc(O)c1,-57.5

row,SMILES,INHIBITION [%]
1,CN(C)[C@@H]1CO[C@H](CNC(=O)c2cccs2)[C@H]1O,44.1
2,CN(Cc1ccncn1)c1nccc(CCC(F)(F)F)n1,59.3
3,Cc1nc(C2CCN(C[C@H](C)CO)CC2)cc(N2CCOCC2)n1,60.3
4,CN(C)S(=O)(=O)N1CCOC(c2cccc(-c3cncnc3)n2)C1 (configuration not stated),13
5,CS(=O)(=O)N1C[C@H](C(=O)Nc2cccnc2)C[C@H]2OCC[C@H]21,30.5
6,CCc1nc(C)c(C(=O)NCCNC(=O)c2cccs2)s1,58
7,Cc1cc(C(=O)N2CCC3(CC2)C(=O)N(C)CCN3CC(C)C)c(C)o1,49.4
8,CC(C)N1CCCn2nc(C(=O)NCCc3ccccn3)cc2C1,57.2
9,Cc1cc(C(=O)NS(=O)(=O)Cc2ccon2)c(C)n1C(C)C,56.1
10,Cn1cc(CN2CCc3c(COCC4CC4)cncc3C2)cn1,7.15
11,CN1C(=O)C(c2ccccc2)CC12CCN(CCO)CC2 (configuration not stated),-9.26
12,Cc1ccc(CN2CCC[C@]3(C(=O)O)CN(CC4CC4)C[C@@H]3C2)s1,-27.6
13,Cc1cc(NC(=O)NCc2nccn2C)ccc1OC(C)C,37.1
14,O=C(Cc1cccnc1)NC1CCCN(CCCc2ccccc2)C1 (configuration not stated),8.99
15,CN(C(=O)Cc1ccccc1Cl)C1CCN(c2ccccn2)CC1,60.5
16,N#CC1(NC(=O)c2ccc(-c3nc(C4CC4)n[nH]3)cc2)CCC1,28.8
17,COCCN(Cc1ccco1)Cc1nc(-c2ccc(C)c(F)c2)no1,-16.7
18,CCn1ncc(CN2CCCC(n3c(=O)oc4ccccc43)C2)c1C (configuration not stated),4.7
19,CC(C)c1ccc(CN2CCCC3(CC2)CN(C)C(=O)O3)cc1 (configuration not stated),-58.7
20,CN(CCn1cncc1-c1cnc(N2CCOCC2)nc1)C1CCCC1,-11.05
21,Cc1cccc(N2CCOCC3(C2)CN(c2ccccc2)C(=O)CO3)n1 (configuration not stated),59.3
22,O=C(C1CC(c2ccccc2)=NO1)N1CCCCc2ccccc21 (configuration not stated),-15
23,CC(CS(C)(=O)=O)N(C(=O)CCc1cccc(F)c1)C1CC1 (configuration not stated),-35

row,SMILES,INHIBITION [%]
1,CN(C)c1cc(CNCc2cccc3c2OCCO3)ccn1,52.1
2,COc1ccc(CNc2c(N3CCN(C)CC3)c(=O)c2=O)cc1,31.8
3,CS(=O)(=O)NC[C@H]1OC[C@H]2CN(Cc3ccsc3)CC[C@H]21,-24.1
4,CCCNC(=O)C[S+]([O-])Cc1csc(C2CCCCC2)n1 (configuration not stated),23
5,NC(=O)Cn1ccc(O)c(Cc2ccc(Cl)cc2Cl)c1=O,71.9
6,Cn1ncc2c(=O)[nH]c(CN(Cc3ccco3)C3CCCC3)nc21,54.3
7,COCC(=O)N(Cc1cccc(C)c1)Cc1ccccc1OC,51.7
8,CN(C)CC(=O)N1CCN(CC(O)c2ccc(F)cc2)CC1 (configuration not stated),-11.4
9,CC(C)CN(C(=O)Nc1cccnc1)C1CC1,-18.5
10,O=S(=O)(C1CC1)N1CCO[C@@H]2CN(Cc3cccs3)C[C@@H]2C1,-23.4
11,CCC(=O)N1CCCCC1c1nc(N(C)C)ncc1-c1cc(C)no1 (configuration not stated),22.5
12,O=C(Nc1cccnc1)C1Cc2nc(-c3ccsc3)sc2N1CC1CC1 (configuration not stated),60.9
13,Cc1cncc(C(=O)N2CCC3(CC2)NC(=O)CC3c2ccccc2)c1 (configuration not stated),-3.88
14,Oc1cccc(CNC2CCN(CCc3ccncc3)CC2)c1,4.48
15,N#Cc1cccc(C(=O)N2CCC(Nc3cccnn3)CC2)c1,15.5
16,CCc1nnc2n1CCN(C(=O)C(C)Oc1ccc(C#N)cc1)C2 (configuration not stated),-48.3
17,Cn1ccnc1CN1CCN(Cc2ccccc2)[C@@H]2CS(=O)(=O)C[C@@H]21,46.7
18,CC(C)Oc1cccc(CNC(=O)NC(C)(C(=O)O)c2ccco2)c1 (configuration not stated),14.4
19,COc1cccc(-c2nc(C)c(C(=O)N[C@@H](CC(C)C)C(=O)O)s2)c1,-95.4
20,O=c1c2c[nH]c(N3CCCC3)nc-2cn1CCc1ccc(Cl)cc1,15.1
21,Cc1nc(SCC(=O)Nc2ccc(C(N)=O)cc2)c(C#N)c(C)c1C,48.7
